Inconclusive results are not listed. A call without a number means that no potency is given here. A number with no mark means an inactive call. Calls of active or inactive are those of the source. Calls follow the shape of the dose curve; as a rule, active = well fitted curve in the direction sought with a large enough effect; inconclusive = small, poorly fitted or top-dose-only effect, or another doubt; inactive = no such curve, though single readings can be large; an effect the other way counts as inactive or inconclusive.
Legend:
[1] = biological target: Rap guanine nucleotide exchange factor 3 (Homo sapiens) (UniProt O95398); experiment: Confirmatory qHTS for antagonist of cAMP-regulated guanine nucleotide exchange factor 3 (EPAC1) (AID 1645880); conditions: EPAC1 Rap1B-BODIPY-GDP exchange, fluorescence; activity, negative = inhibition: at 115 µM (top of the series); also: nearly all actives have a fitted effect of over 55% in size; also: potency is read from the fitted curve at half-maximal effect
Method in brief: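 Released BODIPY-GDP fluoresces less than Rap1-bound BODIPY-GDP; the signal is followed at 480/540 nm at 5-min intervals over 30 min, after 5 min at room temperature. Reactions contain 100 nM EPAC1, 250 nM RAP1B-BODIPY-GDP and 50 uM GDP; results are normalized to ATA and DMSO.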

[2] = biological target: Rap guanine nucleotide exchange factor 3 (Homo sapiens) (UniProt O95398); experiment: Confirmatory qHTS for agonist of cAMP-regulated guanine nucleotide exchange factor 3 (EPAC1) (AID 1645881);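 also: EPAC1 catalysed release of BODIPY-GDP from Rap1B seen as fluorescence loss; nearly all actives have a fitted effect of over 75% in size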
[3] = biological target: Rap guanine nucleotide exchange factor 4 (Homo sapiens) (UniProt Q8WZA2); experiment: Confirmatory qHTS for agonist of cAMP-regulated guanine nucleotide exchange factor 4 (EPAC2) (AID 1645884);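 also: nucleotide exchange releases bodipy-GDP from Rap1 and this lowers its fluorescence; nearly all actives have a fitted effect of over 65% in size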; also: potency is read from the fitted curve at half-maximal effect
[4] = biological target: Rap guanine nucleotide exchange factor 3 (Homo sapiens) (UniProt O95398); experiment: Counterscreen qHTS for antagonist of cAMP-regulated guanine nucleotide exchange factor 3 (EPAC1) (AID 1645888)
Method in brief: (§1)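 Measured: fluorescence of BODIPY-GDP bound to Rap1B, which falls as exchange proceeds. Conditions include 50 uM competing GDP, 5 and 30 min reads, and a later cAMP challenge for antagonist detection.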

[5] = biological target: Rap guanine nucleotide exchange factor 3 (Homo sapiens) (UniProt O95398); experiment: Counterscreen qHTS for agonist of cAMP-regulated guanine nucleotide exchange factor 3 (EPAC1) (AID 1645889); also: nearly all actives have a fitted effect of over 40% in size; also: potency is read from the fitted curve at half-maximal effect
Method in brief: as §1

Chain of Rap guanine nucleotide exchange factor 3 (Homo sapiens) (O95398 whole entry, looked up): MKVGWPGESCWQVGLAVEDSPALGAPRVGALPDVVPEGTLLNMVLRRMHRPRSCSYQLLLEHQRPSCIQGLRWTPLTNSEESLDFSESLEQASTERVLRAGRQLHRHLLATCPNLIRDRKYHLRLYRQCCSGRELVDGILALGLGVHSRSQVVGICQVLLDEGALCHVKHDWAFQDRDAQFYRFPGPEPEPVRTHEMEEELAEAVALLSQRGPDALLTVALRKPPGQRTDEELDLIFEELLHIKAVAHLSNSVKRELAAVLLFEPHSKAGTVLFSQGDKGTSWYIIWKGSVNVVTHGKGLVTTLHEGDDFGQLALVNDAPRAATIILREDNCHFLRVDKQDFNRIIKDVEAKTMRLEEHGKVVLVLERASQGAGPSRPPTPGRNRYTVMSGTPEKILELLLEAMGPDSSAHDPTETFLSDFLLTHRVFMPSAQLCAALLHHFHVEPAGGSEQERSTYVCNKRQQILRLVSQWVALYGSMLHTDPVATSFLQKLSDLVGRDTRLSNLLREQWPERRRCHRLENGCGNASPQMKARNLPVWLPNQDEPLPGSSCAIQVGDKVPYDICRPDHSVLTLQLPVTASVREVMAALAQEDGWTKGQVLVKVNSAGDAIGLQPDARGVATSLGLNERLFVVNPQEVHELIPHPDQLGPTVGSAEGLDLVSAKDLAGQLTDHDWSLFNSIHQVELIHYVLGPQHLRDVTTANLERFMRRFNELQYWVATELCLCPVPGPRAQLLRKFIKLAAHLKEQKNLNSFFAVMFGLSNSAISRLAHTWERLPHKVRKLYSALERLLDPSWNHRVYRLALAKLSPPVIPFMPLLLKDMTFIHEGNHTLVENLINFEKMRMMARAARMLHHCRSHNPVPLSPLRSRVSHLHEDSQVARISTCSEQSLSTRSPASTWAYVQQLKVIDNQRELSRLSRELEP
Chain of Rap guanine nucleotide exchange factor 4 (Homo sapiens) (Q8WZA2 whole entry, looked up): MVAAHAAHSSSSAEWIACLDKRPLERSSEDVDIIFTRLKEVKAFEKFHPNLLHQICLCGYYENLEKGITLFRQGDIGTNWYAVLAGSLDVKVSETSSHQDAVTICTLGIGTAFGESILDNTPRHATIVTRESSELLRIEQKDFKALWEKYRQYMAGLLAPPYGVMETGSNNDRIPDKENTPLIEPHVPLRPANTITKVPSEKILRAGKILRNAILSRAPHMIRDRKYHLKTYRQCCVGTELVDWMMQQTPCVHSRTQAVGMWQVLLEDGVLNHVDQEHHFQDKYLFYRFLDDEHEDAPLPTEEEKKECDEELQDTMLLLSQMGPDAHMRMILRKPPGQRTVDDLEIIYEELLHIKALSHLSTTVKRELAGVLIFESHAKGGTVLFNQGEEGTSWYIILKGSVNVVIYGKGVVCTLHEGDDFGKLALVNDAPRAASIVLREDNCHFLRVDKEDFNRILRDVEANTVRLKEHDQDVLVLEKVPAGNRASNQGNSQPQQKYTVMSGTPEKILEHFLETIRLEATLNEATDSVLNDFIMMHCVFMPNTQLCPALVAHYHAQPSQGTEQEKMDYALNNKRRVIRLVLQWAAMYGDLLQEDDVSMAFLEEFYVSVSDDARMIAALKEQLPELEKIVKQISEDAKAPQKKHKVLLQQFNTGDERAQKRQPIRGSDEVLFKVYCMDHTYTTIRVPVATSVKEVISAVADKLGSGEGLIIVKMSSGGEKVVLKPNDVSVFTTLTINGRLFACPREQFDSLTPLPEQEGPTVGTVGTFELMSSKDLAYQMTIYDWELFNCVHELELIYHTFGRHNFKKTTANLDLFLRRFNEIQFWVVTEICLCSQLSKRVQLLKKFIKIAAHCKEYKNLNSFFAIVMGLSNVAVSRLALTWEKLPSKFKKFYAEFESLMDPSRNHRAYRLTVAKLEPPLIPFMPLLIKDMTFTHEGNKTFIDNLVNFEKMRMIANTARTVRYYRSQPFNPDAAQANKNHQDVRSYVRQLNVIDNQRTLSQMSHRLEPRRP

SMILES | Potency [1] | Potency [2] | activation [3] | activity change, negative = inhibition [4] | activation [5] | Potency [3] | Potency [4] | Potency [5]
Cc1ccc(Cl)cc1N1CCN(C(=O)c2cccc3c(=O)c(C)c(-c4ccccc4)oc23)CC1 | inactive | inactive | 13% [at 17.1 µM, percent relative to cAMP agonist control] | -10.3% [at 30.8 µM] | 25.9% [at 30.8 µM] | – | – | –
Cc1cc(C)c2sc(N(CCCN(C)C)C(=O)c3ccc(S(=O)(=O)N(C)C4CCCCC4)cc3)nc2c1 | inactive | inactive | – | – | – | inactive | inactive | inactive
O=C(CN1C(=O)N/C(=C\c2ccccc2OCc2ccc(C(=O)O)cc2)C1=O)Nc1ccc(F)cc1 | 42.6 µM (active) | inactive | – | – | – | inactive | inactive | inactive
COC(=O)C1=C(C)N(CCCC(=O)O)C(=O)NC1c1ccc(-c2ccccc2)cc1 (stereo not given) | inactive | inactive | – | – | – | inactive | inactive | inactive
COc1ccc(C(=O)c2ccc(Cl)cc2)c(OC)c1OC | inactive | inactive | 6.47% [at 17.1 µM, percent relative to cAMP agonist control] | -1.07% [at 30.8 µM] | 6.99% [at 30.8 µM] | – | – | –
COc1cc(/C=C2/C(=O)NN(c3ccc(Cl)c(Cl)c3)C2=O)cc([N+](=O)[O-])c1O | 6.75 µM (active) | inactive | – | – | – | inactive | inactive | inactive
O=C(NN1C(=O)/C(=C/c2ccc(O)c([N+](=O)[O-])c2)SC1=S)c1ccccc1Cl | 84.9 µM (active) | inactive | – | – | – | inactive | inactive | inactive
CCCN(CC1CC1)c1cc2c(c3c1ccn3C)C1CCC2C1 (stereo not given) | inactive | inactive | – | – | – | inactive | inactive | inactive
O=[N+]([O-])c1cc(/C=N/O)ccc1Oc1ccccc1Cl | inactive | inactive | – | – | – | inactive | inactive | inactive
CCOC(=O)C1=C(C)N=c2s/c(=C\c3ccc(OCC(=O)O)cc3)c(=O)n2C1c1ccc(OC(C)C)cc1 (stereo not given) | 75.7 µM (active) | inactive | – | – | – | inactive | inactive | inactive
CCOC(=O)C1CCCCN1Cc1cccc(Oc2ccccc2)c1 (stereo not given) | inactive | inactive | 6.17% [at 17.1 µM, percent relative to cAMP agonist control] | -24.9% [at 30.8 µM] | 29% [at 30.8 µM] | – | – | –
O=S(=O)(Nc1ccc(C(O)(C(F)(F)F)C(F)(F)F)cc1)c1ccc(Cl)c2nonc12 | 42.6 µM (active) | inactive | – | – | – | inactive | inactive | inactive
COc1ccc(C(=O)n2c(-c3ccco3)nc3ccccc32)cc1 | inactive | inactive | 7.17% [at 17.1 µM, percent relative to cAMP agonist control] | -27.8% [at 30.8 µM] | 10% [at 30.8 µM] | – | – | –
CCN(CC(=O)Nc1ccc(NC(C)=O)cc1)C(=O)C1(c2ccc(Cl)cc2)CCC1 | inactive | inactive | – | – | – | inactive | inactive | inactive
CCOc1ccccc1OCC(=O)Nc1cc(S(=O)(=O)N2CCCCC2)ccc1N1CCN(CC)CC1 | inactive | inactive | – | – | – | inactive | inactive | inactive
Cc1ccc2c(c1)C(=O)CC(c1ccccc1)S2 (stereo not given) | inactive | inactive | -3.98% [at 17.1 µM, percent relative to cAMP agonist control] | -21.7% [at 30.8 µM] | 6.35% [at 30.8 µM] | – | – | –
CCN(CC(=O)Nc1c(F)cccc1F)C(=O)/C=C/c1ccc2ccccc2n1 | 8.49 µM (active) | inactive | – | – | – | inactive | inactive | inactive
CC(C1CC1)N(C(=O)NC1CCS(=O)(=O)C1)c1ccccc1 (stereo not given) | inactive | inactive | – | – | – | inactive | inactive | inactive
O=C(N/N=C/c1c(O)n(-c2ccccc2Cl)c(=O)c2ccccc12)C1COc2ccccc2O1 (stereo not given) | 42.6 µM (active) | inactive | – | – | – | inactive | inactive | inactive
O=C(Cc1ccc(Br)cc1)N(Cc1ccccc1)c1ccccn1 | inactive | inactive | – | – | – | inactive | inactive | inactive
Clc1cccc(-c2ccc3nccn3c2)c1Cl | inactive | inactive | – | – | – | inactive | inactive | inactive
COc1ccc(-c2csc3ncn(-c4ccc(C)cc4)c(=O)c23)cc1OC | inactive | inactive | – | – | – | inactive | inactive | inactive
COC(=O)C1=CN(Cc2cccs2)C=C(C(=O)OC)C1c1cccc(Cl)c1 | inactive | inactive | 2.31% [at 17.1 µM, percent relative to cAMP agonist control] | -4.15% [at 30.8 µM] | 24.6% [at 30.8 µM] | – | – | –
Cc1ccc([C@H]2C(C(=O)O)=CC[C@@H](c3ccc(C(C)C)cc3)N2S(=O)(=O)c2ccc(C)cc2)cc1 | 75.7 µM (active) | inactive | – | – | – | inactive | inactive | inactive
CCCS(=O)(=O)NC(=O)C1(C)CCN(C(=O)c2cccc(OC(F)(F)F)c2)C1 (stereo not given) | inactive | inactive | – | – | – | inactive | inactive | inactive
CCOC(=O)CSc1nc2c(c(=O)n(C)c(=O)n2C)n1Cc1ccccc1F | inactive | inactive | – | – | – | inactive | inactive | inactive

SMILES | Potency [1] | Potency [2] | activation [3] | activity change, negative = inhibition [4] | activation [5] | Potency [3] | Potency [4] | Potency [5]
OC[C@@H]1[C@@H](c2ccc(F)cc2)C(c2cccc(Cl)c2)=NN1c1ccccc1 | inactive | inactive | – | – | – | inactive | inactive | 12.6 µM (active)
Cc1cc(/C=C2\SC(=S)NC2=O)c(C)n1-c1ccc(O)cc1 | 84.9 µM (active) | inactive | – | – | – | inactive | inactive | inactive
C[C@H](CO)N1C[C@H](C)[C@@H](CN(C)C)Oc2c(NS(=O)(=O)c3ccccc3)cccc2C1=O | inactive | inactive | – | – | – | inactive | inactive | inactive
Cc1ccc(S(=O)(=O)N2[C@@H](c3cccc(Cl)c3)C(C(=O)O)=CC[C@H]2c2ccc(Cl)c(Cl)c2)cc1 | 67.5 µM (active) | inactive | – | – | – | inactive | inactive | inactive
CCC(=O)NC(c1ccc(C)cc1)c1cc([N+](=O)[O-])c2cccnc2c1O (stereo not given) | 53.6 µM (active) | inactive | – | – | – | inactive | inactive | inactive
Cc1cc(C)c(S(=O)(=O)c2ccccc2C)c(SCC(C)C)n1 | inactive | inactive | 10.6% [at 17.1 µM, percent relative to cAMP agonist control] | -9.64% [at 30.8 µM] | -2.44% [at 30.8 µM] | – | – | –
CCOc1nc(-c2ccccc2)c2cc(C)ccc2n1 | inactive | inactive | – | – | – | inactive | inactive | inactive
Cc1cc(S(=O)(=O)N2CCN(CC(=O)N(C)Cc3ccccc3)CC2)ccc1Br | inactive | inactive | – | – | – | inactive | inactive | inactive
COc1ccc(S(=O)(=O)Nc2cccc(C)c2C)c2cccnc12 | inactive | inactive | – | – | – | inactive | inactive | inactive
CC(=O)OCCNc1cc(N2CCN(C)CC2)c2noc3c2c1C(=O)c1ccccc1-3 | inactive | inactive | – | – | – | inactive | inactive | inactive
Cc1cc(C)n(Cc2ccc(C(=O)N/N=C/c3ccc(-c4ccc([N+](=O)[O-])cc4)o3)o2)n1 | 47.8 µM (active) | inactive | – | – | – | inactive | inactive | inactive
O=C(N/N=C/c1cc(Cl)c(O)c(Cl)c1)c1cc2c(ccc3ccccc32)o1 | 60.1 µM (active) | inactive | – | – | – | inactive | inactive | inactive
Cc1ccc(C(=O)NCCCNC(=O)c2ccc(Cl)cc2)cn1 | inactive | inactive | – | – | – | inactive | inactive | inactive
Cc1ccc(SCCSc2ncccn2)cc1 | inactive | inactive | -2.5% [at 17.1 µM, percent relative to cAMP agonist control] | -17.4% [at 30.8 µM] | -4.72% [at 30.8 µM] | – | – | –
Cc1ccccc1-c1cc2nc(NCCN3CCNC3=O)n(C)c(=O)c2s1 | inactive | inactive | – | – | – | inactive | inactive | inactive
Cc1c(Cl)cccc1NC(=O)Nc1cccnc1 | inactive | inactive | – | – | – | inactive | inactive | inactive
COc1ccccc1C1CC(=O)Oc2cc(C)cc(C)c21 (stereo not given) | inactive | inactive | 3.14% [at 17.1 µM, percent relative to cAMP agonist control] | -8.23% [at 30.8 µM] | 7.71% [at 30.8 µM] | – | – | –
Cc1ccc(S(=O)(=O)N2[C@@H](c3ccc(F)cc3)C(C(=O)O)=CC[C@H]2c2ccc(C(C)C)cc2)cc1 | 75.7 µM (active) | inactive | – | – | – | inactive | inactive | inactive
CC(C)CSC1=NSC2=NC(=O)/C(=C\c3coc4ccccc4c3=O)C(=N)N12 | inactive | inactive | – | – | – | 112 µM (active) | inactive | inactive
CCOC(=O)c1c(NC(=O)/C=C/C(=O)O)sc(C)c1-c1ccc(C(C)(C)C)cc1 | 42.6 µM (active) | inactive | – | – | – | inactive | inactive | inactive
CC1CCN(c2oc(-c3ccccc3F)nc2C#N)CC1 | inactive | inactive | – | – | – | inactive | inactive | inactive
COc1ccc(/C=C2\SC(=S)NC2=O)cc1OS(=O)(=O)c1ccc(NC(C)=O)cc1 | 37.9 µM (active) | inactive | – | – | – | inactive | inactive | inactive
COc1cc(C(c2c(C(=O)O)[nH]c3ccccc23)c2c(C(=O)O)[nH]c3ccccc23)ccc1OCc1ccccc1 | 15.1 µM (active) | inactive | – | – | – | inactive | inactive | inactive
COc1ccc(C2CC(=O)c3ccccc3O2)cc1 (stereo not given) | inactive | inactive | – | – | – | inactive | inactive | inactive
Cc1ccc(C(C)C)c(OCc2ccc(C(=O)N/N=C/c3ccc(O)c(O)c3)cc2)c1 | 33.8 µM (active) | inactive | – | – | – | inactive | inactive | inactive

From PubChem BioAssay (NCATS)
